Holding throughout (assay): NCI-60 one-dose screen, 48 h (100 = growth as untreated, 0 = no growth, -100 = all killed)
Experiment [1] has as its system SK-MEL-2 melanoma. The following applies: 10 µM unless noted.
For experiment [2], the system named is EKVX NSCLC. Particulars: 10 µM unless noted.
Experiment [3] deals with SN12C renal. The following applies: 10 µM unless noted.
Experiment [4] deals with UO-31 renal. Particulars: 10 µM unless noted.
Experiment [5] deals with TK-10 renal. The following applies: 10 µM unless noted.
Experiment [6] has as its system ACHN renal. Particulars: 10 µM unless noted.
The subject of experiment [7] is CAKI-1 renal. The following applies: 10 µM unless noted.
Experiment [8] relates to A498 renal. The following applies: 10 µM unless noted.
Experiment [9] relates to CCRF-CEM leukemia. The following applies: 10 µM unless noted.
The subject of experiment [10] is MOLT-4 leukemia. The following applies: 10 µM unless noted.
The test system of experiment [11] is SR leukemia. The following applies: 10 µM unless noted.
For experiment [12], the system named is RPMI-8226 leukemia. The following applies: 10 µM unless noted.
The subject of experiment [13] is OVCAR-8 ovarian. Particulars: 10 µM unless noted.
The test system of experiment [14] is OVCAR-5 ovarian. The following applies: 10 µM unless noted.
The test system of experiment [15] is OVCAR-4 ovarian. Particulars: 10 µM.
The subject of experiment [16] is SK-OV-3 ovarian. The following applies: 10 µM unless noted.
The test system of experiment [17] is IGROV1 ovarian. The following applies: 10 µM unless noted.
Experiment [18] has as its system OVCAR-3 ovarian. Particulars: 10 µM unless noted.
The subject of experiment [19] is HS 578T breast. The following applies: 10 µM unless noted.
Experiment [20] concerns NCI/ADR-RES ovarian. Particulars: 10 µM unless noted.

The structures appear in SMILES notation. About 83,000 compounds went through this panel and 20% of them were active in at least one assay; those are over-represented in the sample as a whole.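 Activity criterion: percent growth below 10, measured after cells in 96-well plates were exposed to a single compound concentration for 48 hours.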 A number with no mark means an inactive call. Activity calls are given as the source filed them.

`CC1Cc2c(ncnc2-n2cnc3ccccc32)N(C)c2ccccc21` (stereo unspecified): the growth was -6.66% (active) in experiment [1]; 48.6% in experiment [2]; 35.5% in experiment [3]; 46.4% in experiment [4]; 50% in [5]; 55.7% in experiment [6]. For the same compound, the growth in experiment [7] was 33.6%; in experiment [8], -2.09% (active); in experiment [9] it was 13%; in [10], 23.2%; in [11], 15.2%; in [12], 26.2%. Further, the growth is 44.1% in [13]; 95.2% in experiment [14]; 65.2% in experiment [15]; 17.2% in experiment [16]; 62.5% in [17]; 14.7% in [18]. Also, the growth was 36.6% in experiment [19] and 9.36% (active) in experiment [20].

As for `Cc1cc(C)c(-c2cc(O)c(-c3c(C)cc(C)cc3C)cc2O)c(C)c1`, the growth in experiment [1] is 66%; in experiment [2], 53.9%; in [3] it was 65.5%; in experiment [4] it was 62.1%; in [5] it was 56.3%; in [6], 38.3%. For the same compound, the growth is 40.4% in experiment [7]; 5.72% (active) in experiment [8]; 18.5% in [9]; 47.9% in experiment [10]; 19.9% in experiment [11]; 42.3% in [12]. Besides, the growth is 49.4% in [13]; 50.7% in experiment [14]; 58.9% in experiment [15]; 4.25% (active) in [16]; 70.3% in experiment [17]; -25.7% (active) in experiment [18]. Further, the growth in experiment [19] was 11.9%.

For `O=S(=O)(NCCNc1nccc(-c2c(-c3cccc(F)c3)nc3occn23)n1)c1ccc(C(F)(F)F)cc1`, the growth was 92.2% in [1]; 84.2% in [2]; 84.8% in [3]; 57.1% in experiment [4]; 97.5% in experiment [5]; 87.7% in [6]. Moreover, the growth was 68.9% in [7]; 78% in experiment [8]; 84% in [9]; 52.9% in experiment [10]; 88.3% in experiment [11]; 75.5% in [12]. Further, the growth in experiment [13] is 87.5%; in [14], 102%; in experiment [15], 87.6%; in [16], 79.5%; in [17], 77%; in [18], 99.1%. Besides, the growth is 74.3% in [19] and 95.5% in experiment [20].

As to `COc1ccc(C(=O)CSc2nccc(Nc3ccc(C(=O)O)cc3)n2)cc1`, the growth in experiment [1] was 103%; in experiment [2] it was 103%; in [3] it was 99.3%; in experiment [4], 82%; in [5], 103%; in [6], 101%. Further, the growth in experiment [7] was 97.7%; in experiment [8], 106%; in experiment [9] it was 105%; in [10], 106%; in [11] it was 91.4%; in experiment [12] it was 109%. Further, the growth in experiment [13] is 94.8%; in experiment [14], 103%; in [15], 108%; in experiment [16], 99.1%; in experiment [17], 91.8%; in [18], 100%. Further, the growth in [19] is 84.4%.

With `C=CCCC1(C)NC(=O)NC1=O` (stereo unspecified), the growth in experiment [1] is 102%; in [2], 105%; in experiment [3], 97.9%; in experiment [4], 97.8%; in experiment [5] it was 89.9%; in [6], 112%. Further, the growth is 93.3% in experiment [7]; 88.5% in experiment [8]; 85.6% in [9]; 83.7% in [10]; 94.4% in experiment [11]; 104% in [12]. In addition, the growth in [13] is 102%; in experiment [14], 102%; in experiment [15] it was 99.4%; in [16], 94.6%; in experiment [17] it was 115%; in experiment [18] it was 106%. The growth was 105% in experiment [19] and 103% in experiment [20].

`CCc1ccc(-c2ccc(COc3ccc(CC4SC(=O)NC4=O)cc3)cc2)cc1` (stereo unspecified): the growth in experiment [1] is 71.6%; in experiment [2], 63%; in experiment [3], 74.5%; in experiment [4], 61.1%; in [5] it was 92.8%; in experiment [6], 69.5%. Besides, the growth was 51% in experiment [7]; 100% in experiment [8]; 61.3% in [9]; 58.5% in experiment [10]; 45.9% in [11]; 57.5% in [12]. In addition, the growth in experiment [13] is 77.2%; in [14], 91.2%; in experiment [15] it was 58.6%; in experiment [16] it was 84.9%; in experiment [17] it was 63.8%; in experiment [18], 73.6%. In addition, the growth in experiment [19] was 80.9%; in experiment [20], 65.1%.

Consider `O=C(Nc1cccc(F)c1)c1cc(=O)[nH]c2cc(Br)ccc12`, for which the growth is 41.2% in [1]; 63% in [2]; 60% in experiment [3]; 51.5% in experiment [4]; 69.8% in [5]; 57% in experiment [6]. Besides, the growth in [7] was 33.8%; in [8], 30.8%; in experiment [9], 58.8%; in experiment [10], 45.8%; in experiment [11] it was 21.8%; in experiment [12] it was 76.1%. Also, the growth in experiment [13] is 71.8%; in [14] it was 63.3%; in experiment [15], 70.6%; in experiment [16] it was 51.8%; in experiment [17] it was 40.5%; in experiment [18] it was 23.5%. The growth in experiment [19] was 52.4%.

For `CC1(C)OC2[C@@H](CNC(=O)NC(=O)NC(=O)CI)O[C@@H](n3cnc4c(NC(=O)Nc5ccccc5)ncnc43)[C@H]2O1` (stereo partly specified), the growth in [1] was 95.4%; in experiment [2], 77.3%; in experiment [3] it was 82.8%; in [4] it was -78.6% (active); in experiment [5], 102%; in experiment [6], 66.2%. Also, the growth in experiment [7] was -69% (active); in experiment [8], 99.4%; in experiment [9], -44% (active); in [10], -23.6% (active); in [11], -50.8% (active); in [12], 64.2%. Besides, the growth in [13] is 75.9%; in experiment [14] it was 93%; in experiment [15], 73.5%; in experiment [16], 105%; in experiment [17], 15.5%; in experiment [18], -32.6% (active). Also, the growth in experiment [19] is 98.7%.
